In all, about 39,000 compounds went through this assay and about 3,300 (8.5%) were called active. For the sample, actives were picked, then their nearest neighbours and some compounds at random.
These compounds were tested on HepG2 (assay: cytotoxicity call (relative viability < 0.9)). Conditions: 10 µM.
Cn1cnnc1Sc1c([N+](=O)[O-])ncn1C was tested, and the cytotoxicity call was “inactive”. With CC(C)NC(=O)N(C)C[C@@H]1OCCCC[C@@H](C)Oc2ccc(NC(=O)Nc3ccc(F)cc3)cc2C(=O)N([C@H](C)CO)C[C@H]1C the cytotoxicity call was “inactive”. In the case of COc1ccc(S(=O)(=O)N(C)C[C@H]2OCCCC[C@@H](C)Oc3ccc(NC(=O)Nc4ccc(C(F)(F)F)cc4)cc3C(=O)N([C@H](C)CO)C[C@H]2C)cc1, the cytotoxicity call is reported as “active”. In the case of O=C(NCc1ccccc1)C1=C[C@H](c2ccc3c(c2)Cc2ccccc2-3)C[C@H](OCc2ccc(CO)cc2)O1, the cytotoxicity call is reported as “inactive”. In the case of C[C@@H]1CCCCO[C@H](CN(C)C(=O)Nc2ccc(C(F)(F)F)cc2)[C@@H](C)CN([C@H](C)CO)C(=O)c2cc(NS(=O)(=O)c3cn(C)cn3)ccc2O1, the cytotoxicity call is reported as “inactive”. In the case of C[C@@H]1CCCCO[C@@H](CN(C)C(=O)Nc2ccc(C(F)(F)F)cc2)[C@H](C)CN([C@@H](C)CO)C(=O)c2cc(NC(=O)CCC(F)(F)F)ccc2O1, the cytotoxicity call is reported as “inactive”. In the case of C[C@@H]1CCCCO[C@@H](CN(C)C(=O)Nc2ccc(C(F)(F)F)cc2)[C@H](C)CN([C@H](C)CO)C(=O)c2cc(NS(=O)(=O)c3ccccc3)ccc2O1, the cytotoxicity call is reported as “active”. With CC(=O)Oc1ccccc1C(=O)Nc1ccccc1 the cytotoxicity call was “inactive”. With CO[C@H]1CN(C)C(=O)c2cc(NS(C)(=O)=O)ccc2OC[C@H](C)N(S(C)(=O)=O)C[C@H]1C the cytotoxicity call was “inactive”. With C[C@@H]1CN([C@@H](C)CO)C(=O)c2cc(NC(=O)Nc3ccc4c(c3)OCO4)ccc2O[C@@H]1CN(C)C(=O)Nc1ccc(C(F)(F)F)cc1 the cytotoxicity call was “inactive”. For C[C@H]1CN([C@@H](C)CO)C(=O)Cc2cc(NS(=O)(=O)c3ccccc3)ccc2O[C@H]1CN(C)CC1CC1, the cytotoxicity call was “inactive”. C[C@@H]1CN([C@@H](C)CO)C(=O)Cc2cc(NC(=O)Nc3ccc(F)cc3)ccc2O[C@@H]1CN(C)S(=O)(=O)c1cn(C)cn1 was tested, and the cytotoxicity call was “inactive”. For C[C@@H]1CCCCO[C@H](CN(C)Cc2ccc(C(F)(F)F)cc2)[C@H](C)CN([C@@H](C)CO)C(=O)c2cc(NS(=O)(=O)c3ccc(Cl)cc3)ccc2O1, the cytotoxicity call was “active”. With C[C@@H]1CN([C@@H](C)CO)C(=O)c2cc(NC(=O)CCN3CCOCC3)ccc2O[C@H]1CN(C)CC1CCCCC1 the cytotoxicity call was “inactive”. C=CCC[C@@H](Cc1ccc(F)cc1)C(=O)O[C@@H](CNC(=O)[C@@H](CC=C)CC(=O)N[C@H](CO)Cc1ccccc1)c1ccccc1 was tested, and the cytotoxicity call was “active”. For C[C@H](CO)N1C[C@H](C)[C@@H](CN(C)S(=O)(=O)c2cn(C)cn2)Oc2c(NS(=O)(=O)c3cccs3)cccc2C1=O, the cytotoxicity call was “active”. COc1ccc(CN(C)C[C@@H]2Oc3c(NC(=O)c4ccc(-c5nccs5)cc4)cccc3C(=O)N([C@@H](C)CO)C[C@H]2C)cc1 was tested, and the cytotoxicity call was “active”. C[C@@H]1CCCCO[C@H](CN(C)S(=O)(=O)c2ccccc2)[C@H](C)CN([C@@H](C)CO)C(=O)c2cc(NC(=O)C3CCCCC3)ccc2O1 was tested, and the cytotoxicity call was “inactive”. With N#C[C@H]1N[C@H](CO)[C@H]1c1ccccc1 the cytotoxicity call was “inactive”. With C[C@H]1CN([C@@H](C)CO)C(=O)c2cccc(NC(=O)C3CCCCC3)c2O[C@H]1CN(C)Cc1ccc(Oc2ccccc2)cc1 the cytotoxicity call was “inactive”. For C=CCCN(CC#C[C@H]1Oc2ccccc2S(=O)(=O)N2CCC[C@@H]12)S(=O)(=O)c1ccc(C)cc1, the cytotoxicity call was “active”. COc1ccccc1S(=O)(=O)N(C)C[C@H]1OCc2cnnn2CCCC(=O)N([C@@H](C)CO)C[C@@H]1C was tested, and the cytotoxicity call was “inactive”. O=C(CN1CCOCC1)NCC[C@@H]1CC[C@@H](NS(=O)(=O)c2ccc(F)cc2)[C@@H](CO)O1 was tested, and the cytotoxicity call was “inactive”. O=C(C[C@@H]1CC[C@H]2[C@@H](COC[C@H](O)CN2C(=O)Nc2cccc(Cl)c2)O1)NCCCN1CCOCC1 was tested, and the cytotoxicity call was “inactive”. For C[C@@H]1CN([C@H](C)CO)C(=O)Cc2cc(NS(=O)(=O)c3ccccc3)ccc2O[C@H]1CN(C)Cc1ccc(C(=O)O)cc1, the cytotoxicity call was “inactive”. For C[C@@H]1CN([C@H](C)CO)C(=O)c2cc(NC(=O)Nc3ccc(C(F)(F)F)cc3)ccc2O[C@H]1CN(C)Cc1ccc(C(=O)Nc2ccccc2N)cc1, the cytotoxicity call was “inactive”. In the case of C[C@H]1CN([C@@H](C)CO)C(=O)c2cc(NS(=O)(=O)c3ccccc3)ccc2O[C@@H]1CN(C)Cc1ccncc1, the cytotoxicity call is reported as “inactive”. For CO[C@@H]1CN(C)C(=O)c2ccc(NS(C)(=O)=O)cc2OC[C@@H](C)N(C(=O)CN(C)C)C[C@@H]1C, the cytotoxicity call was “inactive”. In the case of Cc1ccc(S(=O)(=O)Nc2ccc3c(c2)C(=O)N([C@@H](C)CO)C[C@@H](C)[C@H](CN(C)S(=O)(=O)c2ccc(Cl)cc2)OCCCC[C@@H](C)O3)cc1, the cytotoxicity call is reported as “inactive”. With C[C@H]1CN([C@@H](C)CO)C(=O)c2cccc(NC(=O)Nc3ccccc3)c2O[C@@H]1CN(C)Cc1ccc(Oc2ccccc2)cc1 the cytotoxicity call was “inactive”. With CC(C)NC(=O)Nc1ccc2c(c1)C(=O)N([C@@H](C)CO)C[C@H](C)[C@@H](CN(C)Cc1ccc(-c3ccccc3)cc1)O2 the cytotoxicity call was “inactive”. For C[C@@H]1CN([C@@H](C)CO)C(=O)c2cccc(NC(=O)Nc3ccc(F)cc3)c2O[C@@H]1CN(C)Cc1ccc(-c2ccccc2)cc1, the cytotoxicity call was “active”. With C[C@@H]1CN([C@H](C)CO)C(=O)Cc2cc(NC(=O)NC3CCCCC3)ccc2O[C@@H]1CN(C)S(C)(=O)=O the cytotoxicity call was “active”. With c1ncc(CC2CCNCC2)[nH]1 the cytotoxicity call was “inactive”. With C[C@@H]1CN([C@@H](C)CO)C(=O)Cc2cc(NC(=O)Nc3ccccc3)ccc2O[C@H]1CN(C)Cc1ccc(C(F)(F)F)cc1 the cytotoxicity call was “active”. For C[C@@H]1CN([C@@H](C)CO)C(=O)c2cc(NS(=O)(=O)c3cccs3)ccc2O[C@@H](C)CCCCO[C@H]1CN(C)Cc1ccccc1, the cytotoxicity call was “active”. CC(=O)c1ccc2c(c1)N(CCCN(C)C)c1ccccc1S2.O=C(O)C=CC(=O)O was tested, and the cytotoxicity call was “inactive”. In the case of C[C@H]1CN([C@@H](C)CO)S(=O)(=O)c2ccc(C3=CCCCC3)cc2O[C@@H]1CN(C)C(=O)C1CCOCC1, the cytotoxicity call is reported as “inactive”. In the case of N=C(N)NCCNS(=O)(=O)c1cccc2cnccc12, the cytotoxicity call is reported as “active”. C[C@H]1CCCCO[C@H](CN(C)C(=O)Nc2ccc3c(c2)OCO3)[C@@H](C)CN([C@@H](C)CO)C(=O)c2cc(NS(=O)(=O)c3ccc(F)cc3)ccc2O1 was tested, and the cytotoxicity call was “inactive”. With Cc1ccc(S(=O)(=O)N(C)C[C@@H]2Oc3c(NC(=O)c4cnccn4)cccc3C(=O)N([C@@H](C)CO)C[C@@H]2C)cc1 the cytotoxicity call was “inactive”. CC(=O)Oc1cccc(O)c1 was tested, and the cytotoxicity call was “inactive”. For C[C@H](CO)N1C[C@H](C)[C@@H](CN(C)C(=O)Nc2cccc3ccccc23)OCCCC[C@H](C)Oc2ccc(NS(=O)(=O)c3ccccc3)cc2C1=O, the cytotoxicity call was “inactive”. For C[C@@H]1CCCCO[C@@H](CN(C)C(=O)Cc2ccccc2)[C@@H](C)CN([C@@H](C)CO)C(=O)c2cc(NS(=O)(=O)c3ccc(Cl)cc3)ccc2O1, the cytotoxicity call was “inactive”. With Cc1noc(C)c1S(=O)(=O)Nc1ccc2c(c1)CC(=O)N([C@@H](C)CO)C[C@@H](C)[C@@H](CN(C)Cc1ccncc1)O2 the cytotoxicity call was “inactive”. For Cc1ccc(-c2ccc3c(c2)O[C@H](CN(C)C(=O)NC(C)C)[C@H](C)CN([C@@H](C)CO)S3(=O)=O)cc1, the cytotoxicity call was “inactive”. With CN(C)CCCNC(=O)C[C@@H]1CC[C@@H]2[C@H](COC[C@H](O)CN2C(=O)Nc2cc(Cl)cc(Cl)c2)O1 the cytotoxicity call was “inactive”. For COc1ccccc1CNC(=O)C[C@H]1C[C@@H]2c3cc(NC(=O)NC4CCCC4)ccc3O[C@@H]2[C@H](CO)O1, the cytotoxicity call was “inactive”. In the case of Cc1ccc(C(=O)Nc2cccc(C(F)(F)F)c2)cc1Nc1nc(-c2cccnc2)nc2c1cnn2C, the cytotoxicity call is reported as “active”. In the case of C[C@H]1CN([C@@H](C)CO)C(=O)c2cc(NC(=O)CCCCCC(=O)Nc3ccccc3N)ccc2O[C@@H]1CN(C)C(=O)Nc1ccc(F)cc1, the cytotoxicity call is reported as “inactive”. With COc1ccc(NC(=O)N(C)C[C@@H]2Oc3ccc(NC(=O)Nc4ccc(C(F)(F)F)cc4)cc3C(=O)N([C@@H](C)CO)C[C@@H]2C)cc1 the cytotoxicity call was “inactive”. C[C@@H]1[C@@H]([Si](C)(C)F)[C@H](CCO)O[C@@]12C(=O)N(Cc1cccc(N3C(=O)c4cccc5cccc3c45)c1)c1ccccc12 was tested, and the cytotoxicity call was “inactive”. With C[C@@H]1CN([C@@H](C)CO)C(=O)c2cc(NS(=O)(=O)c3ccccc3)ccc2O[C@@H](C)CCCCO[C@@H]1CN(C)S(=O)(=O)c1cn(C)cn1 the cytotoxicity call was “inactive”. For C[C@H](CO)N1C[C@H](C)[C@@H](CN(C)S(=O)(=O)c2cccc(F)c2)Oc2ncc(C#CC3CCCC3)cc2C1=O, the cytotoxicity call was “inactive”. For C[C@H](CO)N1C[C@H](C)[C@H](CN(C)C(=O)Nc2ccc(C(F)(F)F)cc2)Oc2c(NS(=O)(=O)c3ccc(Cl)cc3)cccc2C1=O, the cytotoxicity call was “active”. CN(Cc1cc(Br)cc(Br)c1N)C1CCCCC1.Cl was tested, and the cytotoxicity call was “inactive”. In the case of COc1ccc(NC(=O)Nc2ccc3c(c2)[C@H]2C[C@H](CC(=O)NCc4ccncc4)O[C@@H](CO)[C@H]2O3)cc1, the cytotoxicity call is reported as “inactive”. In the case of COc1ccc(NC(=O)N(C)C[C@H]2OCCCC[C@H](C)Oc3ccc(NC(=O)Nc4ccc5c(c4)OCO5)cc3C(=O)N([C@H](C)CO)C[C@@H]2C)cc1, the cytotoxicity call is reported as “inactive”. For Cc1noc(C)c1S(=O)(=O)Nc1ccc2c(c1)C(=O)N([C@H](C)CO)C[C@H](C)[C@H](CN(C)Cc1ccc3c(c1)OCO3)O2, the cytotoxicity call was “inactive”. Cc1cccc2c3c(ccc12)C1=C(C(=O)C3=O)C(C)CO1 (stereo not drawn) was tested, and the cytotoxicity call was “active”. For COCC#Cc1ccc2c(c1)O[C@H](CN(C)Cc1ccc(F)cc1)[C@H](C)CN([C@@H](C)CO)S2(=O)=O, the cytotoxicity call was “inactive”.

From the antibiotic and cytotoxicity screens of Wong et al. (2023)
